Data as given in PubChem BioAssay (NCI).
The panel holds about 83,000 compounds, 20% with a hit somewhere; the sample as a whole holds those more often.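 Testing used 96-well plates and a 48-hour single-concentration exposure. Example: -40 means 40% of the starting cells died.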 Unmarked numbers belong to inactive results. Active and inactive are the calls of the source. The calls were made as follows: active = growth percent below 10; inactive = the rest.

system: MDA-MB-468 breast; assay: NCI-60 one-dose screen, 48 h (100 = growth as untreated, 0 = no growth, -100 = all killed); conditions: 10 µM unless noted

In the case of `COc1cc2cc(Oc3cccc(NC(=O)Nc4cc(C(F)(F)F)cc(C(F)(F)F)c4)c3)c(C)nc2cc1OC`, the growth was -8.12% (active).
With `CC(=O)Nc1c(Cl)cc2c(c1Cl)Cc1cc([N+](=O)[O-])ccc1-2` the growth was -27.8% (active).
For `O=C(CN1CCN(c2cc(=O)n(-c3ccccc3)c3ccccc23)CC1)Nc1cccc(C(F)(F)F)c1`, the growth was 4.55% (active).
With `O=c1c(-c2ccc3c(c2)OCO3)coc2c(CO)c(O)ccc12` the growth was -14.5% (active).
With `NCCCNc1nc2ccccc2c2c(=O)c3cc(C(F)(F)F)ccc3sc12` the growth was -49.1% (active).
`COc1cc(/C=N\NC(=O)CN2CCN(c3cc4c(cc3F)c(=O)c(C(=O)N/N=C/c3ccc(O)c(OC)c3)cn4C3CC3)CC2)ccc1O` was tested, and the growth was -37.8% (active).
`C=C(C(=O)c1ccccc1)C(NC(C)(C)C)c1ccccc1` (stereo not given) was tested, and the growth was -37.3% (active).
With `C/C(=N\NC(=O)CSc1nc2sc3c(c2c(=O)n1-c1ccccc1)CCC(C)C3)c1ccc(Cl)cc1` (stereo not given) the growth was -28% (active).

Point of comparison: `Cc1cc([N+](=O)[O-])c(C)cc1C(=O)O`, growth 109%. Against it:
- COc1cc(CNC(=O)CCCC/C=C/C(C)C)ccc1OCc1nnc(Nc2ccc([N+](=O)[O-])cc2)o1 — lower, 53.7%
- O=C(N/N=C/c1ccc(O)c(O)c1)c1sc2ccccc2c1Cl — lower, 88.8%
- C=C(C=O)[C@@H]1CC=C(C=O)CC1 — lower, 20.2%
- C=C1CCC2C3(C)COC(c4ccccc4)OC3CCC2(C)C1C/C=C1/C(=O)OCC1OC(C)=O (stereo not given) — lower, 53%
- CNc1nc2ncc(-c3c(C)noc3C)cc2n1Cc1ccccc1 — lower, 34.7%
- Cc1cc2c(C(C)C)c(O)c(O)c(C=NCCCCC(=O)O)c2c(O)c1-c1c(C)cc2c(C(C)C)c(O)c(O)c(C=NCCCCC(=O)O)c2c1O — lower, 35.4%
- COc1cc(C2C=C(c3ccc(C)cc3)Nc3nc(SC)[nH]c(=O)c32)ccc1Oc1ccnc2cc(Cl)ccc12 (stereo not given) — lower, 75.3%
- Cc1ccccc1NC(=O)Oc1ccc(Cl)cc1C(=O)c1ccccc1 — lower, 88.2%
- O=c1[nH]cc(Cl)cc1O — lower, 108%
- Cc1nn(-c2ccccc2)c2nc3nc4c(c(N)c3c(-c3ccc(Cl)cc3)c12)CCCC4 — lower, 104%
- O=C(CCC(=O)OC1CCCC1)OC1CCCC1 — lower, 100%
- NNC(=O)c1sc2nc(-c3cnccn3)cc(-c3cccs3)c2c1N — lower, 97.2%
- Cc1nn(-c2cc(=O)[nH]c3ccc(Cl)cc23)c(N)c1C#N — higher, 111%
- COc1ccc(/C=C(/C(=O)N2CCCCC2)c2cc(OC)c(OC)c(OC)c2)cc1 — lower, 13.3%
- O=C(/C=C1\C=CN(CCCCO)c2ccccc21)n1ccc2ccccc21 — lower, 98%
- CC(=O)OC(C)C(=O)NCC(C)O (stereo not given) — lower, 105%
- COc1ccc(/C(C)=C(\c2ccc(Cl)cc2)c2ccc(OCCCN(C)C)cc2)cc1F — lower, 75.7%
- CCCCCCCC/C=C\CCCCCCCCOc1ccc(CC(=O)NCC[N+]2(C)CCCC2)cc1 — lower, 33.5%
- Nc1nc2ncc(CNc3ccc(C(=O)NC(CCC(=O)NC(CCC(=O)NC(CCC(=O)NC(CCC(=O)NC(CCC(=O)O)C(=O)O)C(=O)O)C(=O)O)C(=O)O)C(=O)O)cc3)nc2c(=O)[nH]1 (stereo not given) — higher, 131%
- CCN1C(=O)N(CC)C2C1N=C(SCc1ccc(Cl)cc1)N2/N=C/C=C/c1ccccc1OC (stereo not given) — lower, 40.5%
- C=CCn1c(SCC(=O)Nc2cccc(C(=O)/C=C/c3ccc(Br)cc3)c2)nc2ccccc2c1=O — lower, 99.6%
- c1ccc(Nc2ccccn2)nc1 — lower, 93.3%
- CC(O)COc1ccc(-c2ccccc2)cc1 (stereo not given) — lower, 102%
- COc1nc2c(cc1S(=O)(=O)c1ccccc1)CCc1c-2cnn1Cc1ccccc1 — lower, 45.7%
- COc1ccc(N2C(=O)c3cc(Cl)ccc3NC2SCc2ccccc2)cc1 (stereo not given) — lower, 98.1%
- Nc1cc(-c2c[nH]c3ccc(Cl)cc23)nc2cc(-c3c[nH]c4ccc(Cl)cc34)nn12 — lower, 68.2%
- CNC(=O)c1cc(Oc2ccc(NC(=O)Nc3ccc(Cl)c(OC(C)C)c3)c(F)c2)ccn1 — lower, 11.8%
- CC(C)(C)c1nc(-c2ccc(O)c(O)c2)cs1 — lower, 53.5%
- O=C1NCCS(=O)(=O)/C1=C\C=C\c1cccc(C(F)(F)F)c1 — lower, 17.9%
- CCCCOc1ccc(/C=N/Nc2cc(C)nc3ccc(Br)cc23)cc1 — lower, 32.2%
- CNC(=O)c1cc(Oc2cccc3nc(NC(=O)Nc4cc(C(F)(F)F)cc(C(F)(F)F)c4)ccc23)ccn1 — lower, 32%
